Several values for one entry are separate records, joined by “and”; a condition that tells them apart may be missing. Equal values may be shown once. Inconclusive results are not listed. Entries that show only a call come without a potency. Some structures have more than one record in an assay (separate samples or runs), and their calls can disagree. Activity calls are given as the source filed them. Unless noted, calls follow the shape of the dose curve; as a rule, active = well fitted curve in the direction sought with a large enough effect in the repeat runs; inconclusive = weak or mixed curves; inactive = no such curve, though single readings can be large; an effect the other way counts as inactive or inconclusive.
What was measured:
[1] = qHTS assay to identify small molecule agonists of the peroxisome proliferator-activated receptor delta (PPARd) signaling pathway - cell viability counter screen (AID 743211); also: nearly all actives have a fitted effect of over 55% in size; also: potency is read from the fitted curve at half-maximal effect
Outline: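 Tox21 library compounds, delivered in DMSO, were incubated 17 h with PPARd-bla HEK293H cells; cytotoxicity was taken from CellTiter-Glo luminescence read 30 min after reagent addition.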

[2] = biological target: Peroxisome proliferator-activated receptor delta (Homo sapiens) (UniProt Q03181); test: qHTS assay to identify small molecule agonists of the peroxisome proliferator-activated receptor delta (PPARd) signaling pathway (AID 743212; calls by dose curve)
Outline: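 HEK293H PPARd-bla cells; 5 h preincubation 37 C/5% CO2; compound (DMSO) 37 C; LiveBLAzer B/G FRET substrate 2 h RT; fluorescence intensity.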

[3] = qHTS assay to identify small molecule antagonists of the peroxisome proliferator-activated receptor delta (PPARd) signaling pathway - cell viability counter screen (AID 743213); also: nearly all actives have a fitted effect of over 50% in size
Outline: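 Luminescence from CellTiter-Glo, added after the bla read and incubated 30 min at room temperature, gives viability of HEK293H PPARd-bla cells exposed to compounds for 17 h at 37 C with 300 nM L165041.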

[4] = biological target: Peroxisome proliferator-activated receptor delta (Homo sapiens) (UniProt Q03181); test: qHTS assay to identify small molecule antagonists of the peroxisome proliferator-activated receptor delta (PPARd) signaling pathway (AID 743215; active = well fitted inhibition curve with a large enough effect in the signal ratio in the repeat runs, not every such curve was filed as active; the % refers to the signal ratio;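 also: cells stimulated with agonist L165041 at 300 nM final during compound exposure; series mostly up to about 62 µM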)
Outline: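 With L165041 present at 300 nM final, compounds were incubated 17 h at 37 C on PPARd UAS-bla HEK293H cells. A FRET-based beta-lactamase substrate was then applied for 2 h at room temperature and fluorescence intensity recorded.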

[5] = qHTS assay to identify small molecule agonists of the farnesoid-X-receptor (FXR) signaling pathway - cell viability counter screen (AID 743218); also: nearly all actives have a fitted effect of over 45% in size; also: potency is read from the fitted curve at half-maximal effect
Outline: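 After 16 h at 37 C with test compounds, FXR-bla HEK 293T cells were given LiveBLAzer B/G substrate for 2 h at RT and then CellTiter-Glo; luminescence was taken after 30 min.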

[6] = qHTS assay to identify small molecule antagonists of the farnesoid-X-receptor (FXR) signaling pathway - cell viability counter screen (AID 743221; active = well fitted cell-killing curve with a large enough effect in the repeat runs, not every such curve was filed as active; also: nearly all actives have a fitted effect of over 50% in size; also: potency is read from the fitted curve at half-maximal effect)
Outline: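 Cytotoxicity is taken from ATP luminescence (CellTiter-Glo, 30 min, room temperature) in FXR-bla HEK 293T cells previously incubated 16 h at 37 C with compound and chenodeoxycholic acid at 50 uM final.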

[7] = qHTS assay to identify small molecule agonists of the vitamin D receptor (VDR) signaling pathway - cell viability counter screen (AID 743224); also: nearly all actives have a fitted effect of over 50% in size; also: potency is read from the fitted curve at half-maximal effect
Outline: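 Here cell health was gauged by luminescent ATP detection (CellTiter-Glo, 30 min RT) in VDR-bla cells that had been incubated with test compounds for 16 h at 37C and 5% CO2.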

[8] = qHTS assay to identify small molecule antagonists of the vitamin D receptor (VDR) signaling pathway - cell viability counter screen (AID 743225); also: nearly all actives have a fitted effect of over 50% in size
Outline: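 Same-well multiplex: following 16 h treatment of HEK 293T cells carrying a UAS-driven beta-lactamase reporter with compound and agonist (3 nM final), and a 2 h FRET substrate step, CellTiter-Glo was added and luminescence read after 30 min.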

[9] = qHTS assay to identify small molecule agonists of the NFkB signaling pathway (AID 1159509; active = well fitted curve in the direction sought with a large enough effect in the signal ratio in the repeat runs, not every such curve was filed as active; the % refers to the signal ratio; also: series mostly up to about 61 µM)
Outline: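 ME-180 NFkB-bla, 2,000 cells/well, overnight plating; cpd pinned in DMSO, 5 h 37 C; B/G FRET substrate 1.5 h RT; ex 405, em 460/530 nm.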

[10] = qHTS assay to identify small molecule agonists of the NFkB signaling pathway - cell viability counter screen (AID 1159515; calls by dose curve; also: series mostly up to about 61 µM; nearly all actives have a fitted effect of over 55% in size)
Outline: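 5 hr compound treatment of NFkB-bla ME-180 cells (2,000/well, seeded overnight beforehand), followed by reporter substrate for 1.5 hr. CellTiter-Glo added afterward; luminescence after 30 min RT.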

[11] = qHTS assay to identify small molecule agonists of the endoplasmic reticulum stress response signaling pathway (AID 1159516; active = well fitted activation curve with a large enough effect in the signal ratio in the repeat runs, not every such curve was filed as active; the % refers to the signal ratio)
Outline: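 Reporter HeLa cells (ESRE-beta-lactamase) underwent 5 hr compound incubation at 37 C and 5% CO2 in quantitative HTS format. Detection followed 2 hr of FRET substrate loading at room temperature.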

[12] = qHTS assay to identify small molecule antagonists of the retinoid-related orphan receptor gamma (ROR-gamma) signaling pathway - cell viability counter screen (AID 1159520); also: nearly all actives have a fitted effect of over 50% in size
Outline: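 Cytotoxicity was read from cellular ATP (CellTiter-Glo luminescence) after 16 hr at 37 C with 1 uM doxycycline induction. The inducer was added 2 hr after compound transfer to Tet-on ROR gamma CHO cells.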

[13] = qHTS assay to identify small molecule agonists of the AP-1 signaling pathway - cell viability counter screen (AID 1159525; calls by dose curve; also: nearly all actives have a fitted effect of over 55% in size)
Outline: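 Luminescent ATP readout (Cell Titer Glo, 30 min RT), normalised to DMSO and tetra n-octyl ammonium bromide controls. Cells were ME-180 AP-1-bla in 0.5% dialyzed FBS Opti-MEM, with a 5 h, 37 °C compound exposure.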

[14] = qHTS assay to identify small molecule agonists of the AP-1 signaling pathway (AID 1159526; calls by dose curve)
[15] = biological target: Nuclear receptor ROR-gamma (Homo sapiens) (UniProt P51449); test: qHTS assay to identify small molecule antagonists of the retinoid-related orphan receptor gamma (ROR-gamma) signaling pathway (AID 1159521)
Outline: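 Inducible-expression reporter assay: doxycycline (1 uM final) switched on RORγ in CHO cells bearing a ROR response element-luciferase construct, with test compounds present from 2 h beforehand. Decreased luminescence after 16 h defined antagonist activity.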

[16] = biological target: Vitamin D3 receptor (Homo sapiens) (UniProt P11473); test: qHTS assay to identify small molecule agonists of the vitamin D receptor (VDR) signaling pathway (AID 743222; calls by dose curve)
Outline: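 VDR-bla cells were seeded, left 4 h, treated with compounds in DMSO for 16 h, incubated 2 h at RT with B/G FRET substrate, and read for fluorescence.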

[17] = biological target: Vitamin D3 receptor (Homo sapiens) (UniProt P11473); test: qHTS assay to identify small molecule antagonists of the vitamin D receptor (VDR) signaling pathway (AID 743223; active = well fitted inhibition curve with a large enough effect in the signal ratio in the repeat runs, not every such curve was filed as active; the % refers to the signal ratio)
Outline: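 Quantitative HTS in VDR-bla reporter cells stimulated with 1alpha,25-dihydroxyvitamin D3, 3 nM final. Compound exposure 16 h, 37C, 5% CO2. Read-out: beta-lactamase FRET substrate fluorescence, 2 h RT.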

[18] = biological target: Bile acid receptor (Homo sapiens) (UniProt Q96RI1); test: qHTS assay to identify small molecule agonists of the farnesoid-X-receptor (FXR) signaling pathway (AID 743220; active = well fitted activation curve with a large enough effect in the signal ratio in the repeat runs, not every such curve was filed as active; the % refers to the signal ratio)
Outline: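 Beta-lactamase reporter under UAS control in GeneBLAzer FXR HEK 293T cells (5000/well) measured with LiveBLAzer FRET substrate after 2 h at room temperature. Compound exposure lasted 16 h at 37C.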

Vitamin D3 receptor (Homo sapiens), sequence (P11473 whole entry, looked up): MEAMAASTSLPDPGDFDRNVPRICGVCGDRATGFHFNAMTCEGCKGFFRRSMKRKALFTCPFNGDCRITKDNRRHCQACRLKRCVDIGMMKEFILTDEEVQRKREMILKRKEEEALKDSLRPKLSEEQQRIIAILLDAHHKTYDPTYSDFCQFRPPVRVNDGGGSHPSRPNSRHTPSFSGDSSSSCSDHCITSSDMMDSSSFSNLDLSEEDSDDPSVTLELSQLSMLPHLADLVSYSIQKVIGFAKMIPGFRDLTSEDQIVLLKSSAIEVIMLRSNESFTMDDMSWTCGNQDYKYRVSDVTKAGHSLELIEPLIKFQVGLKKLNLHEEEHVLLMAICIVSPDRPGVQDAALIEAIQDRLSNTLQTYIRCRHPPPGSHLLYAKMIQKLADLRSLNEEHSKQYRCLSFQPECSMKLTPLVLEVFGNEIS
Bile acid receptor (Homo sapiens), sequence (Q96RI1 whole entry, looked up): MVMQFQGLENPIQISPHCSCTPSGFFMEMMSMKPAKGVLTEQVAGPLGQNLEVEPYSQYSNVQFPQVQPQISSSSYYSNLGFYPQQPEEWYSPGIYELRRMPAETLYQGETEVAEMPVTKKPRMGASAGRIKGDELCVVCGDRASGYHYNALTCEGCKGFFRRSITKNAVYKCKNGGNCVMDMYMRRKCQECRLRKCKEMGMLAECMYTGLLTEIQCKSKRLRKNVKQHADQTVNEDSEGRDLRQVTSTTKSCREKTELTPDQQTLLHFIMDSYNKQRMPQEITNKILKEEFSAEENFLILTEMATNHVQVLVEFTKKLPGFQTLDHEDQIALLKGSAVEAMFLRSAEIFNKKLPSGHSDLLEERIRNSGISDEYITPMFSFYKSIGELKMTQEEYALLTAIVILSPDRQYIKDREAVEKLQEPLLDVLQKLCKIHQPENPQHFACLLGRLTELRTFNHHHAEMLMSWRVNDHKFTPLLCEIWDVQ
Peroxisome proliferator-activated receptor delta (Homo sapiens), sequence (Q03181 whole entry, looked up): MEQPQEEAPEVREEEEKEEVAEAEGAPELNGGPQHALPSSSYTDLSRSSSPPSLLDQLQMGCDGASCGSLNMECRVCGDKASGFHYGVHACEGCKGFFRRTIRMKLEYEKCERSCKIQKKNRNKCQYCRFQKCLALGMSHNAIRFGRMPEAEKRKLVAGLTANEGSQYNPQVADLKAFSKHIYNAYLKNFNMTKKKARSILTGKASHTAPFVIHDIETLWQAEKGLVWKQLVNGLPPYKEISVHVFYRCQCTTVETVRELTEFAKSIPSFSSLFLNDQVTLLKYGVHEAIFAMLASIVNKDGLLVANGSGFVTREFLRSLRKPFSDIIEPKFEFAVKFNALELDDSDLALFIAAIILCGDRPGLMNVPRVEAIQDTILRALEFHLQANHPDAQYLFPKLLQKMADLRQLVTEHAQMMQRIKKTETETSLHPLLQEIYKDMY

| SMILES | Potency [1] | outcome [2] | outcome [3] | outcome [4] | Potency [5] | Potency [6] | Potency [7] | outcome [8] | outcome [9] | outcome [10] | outcome [11] | outcome [12] | outcome [13] | Potency [14] | Potency [15] | outcome [16] | outcome [17] | outcome [18] |
| --- | --- | --- | --- | --- | --- | --- | --- | --- | --- | --- | --- | --- | --- | --- | --- | --- | --- | --- |
| CCOP(=S)(OCC)Oc1cc(C)nc(C(C)C)n1 | inactive and 54.9 µM (active) | inactive | inactive | inactive | inactive and 49 µM (active) | inactive and 43.6 µM (active) | inactive and 24.5 µM (active) | inactive | inactive | inactive | inactive | inactive | inactive | inactive | – | – | – | – |
| CNC(=O)O/N=C/C(C)(C)S(C)(=O)=O | – | – | inactive | – | inactive | inactive | inactive | inactive | inactive | inactive | inactive | inactive | inactive | inactive | inactive | – | – | – |
| C=C(C)C(=O)OCC(CC)CCCC (stereo unspecified) | inactive | – | inactive | – | inactive | inactive | inactive | inactive | inactive | inactive | inactive | inactive | inactive | inactive | – | inactive | inactive | – |
| c1ccc2c(c1)CCCC2 | inactive | – | inactive | – | inactive | inactive | inactive | inactive | inactive | inactive | inactive | inactive | inactive | inactive | – | inactive | inactive | inactive |
| COS(=O)(=O)OC | – | inactive | inactive | – | inactive | inactive | inactive | inactive | inactive | inactive | inactive | inactive | inactive | inactive | inactive | inactive | inactive | – |
| CNc1cnn(-c2cccc(C(F)(F)F)c2)c(=O)c1Cl | inactive | inactive | inactive | inactive | inactive | inactive | inactive | inactive | inactive | inactive | inactive | inactive | inactive | inactive | – | inactive | inactive | inactive |
| [N-]=[N+]=CC(=O)OC[C@H](N)C(=O)O | inactive | inactive | inactive | inactive | inactive | inactive | inactive | inactive | inactive | inactive | inactive | inactive | inactive | inactive | – | inactive | inactive | inactive |
| O=[N+]([O-])c1ccc(Cl)c(Cl)c1 | – | inactive | inactive | inactive | inactive | inactive | inactive | inactive | inactive | inactive | inactive | inactive | inactive | inactive | – | inactive | inactive | inactive |
| O=[N+]([O-])c1cc([As](=O)(O)O)ccc1O | – | inactive | inactive | – | inactive | inactive | inactive | inactive | inactive | inactive | inactive | inactive | inactive | inactive | – | inactive | inactive | – |
| N#Cc1cccc(C#N)c1 | – | inactive | inactive | inactive | inactive | inactive | inactive | inactive | inactive | inactive | inactive | inactive | inactive | inactive | – | inactive | inactive | – |
| O=[N+]([O-])c1ccc(Cl)cc1 | inactive | – | inactive | – | inactive | inactive | inactive | inactive | inactive | inactive | inactive | inactive | inactive | inactive | – | inactive | inactive | – |
| Cc1cc(Cl)ccc1OC(C)C(=O)O (stereo unspecified) | – | inactive | inactive | – | inactive | inactive | inactive | inactive | inactive | inactive | inactive | inactive | inactive | inactive | – | – | – | – |
| O=C(O)COc1ccccc1 | – | inactive | inactive | – | inactive | inactive | inactive | inactive | inactive | inactive | inactive | inactive | inactive | inactive | – | inactive | inactive | – |
| N#Cc1ccccn1 | – | – | inactive | – | inactive | inactive | inactive | inactive | inactive | inactive | inactive | inactive | inactive | inactive | – | – | – | – |
| CCSC(=O)N1CCCCCC1 | inactive | inactive | inactive | inactive | inactive | inactive | inactive | inactive | inactive | inactive | inactive | inactive | inactive | inactive | – | inactive | inactive | – |
| CNC(=O)O/N=C/C(C)(C)SC | inactive | inactive | – | – | inactive | inactive | inactive | inactive | inactive | inactive | inactive | inactive | inactive | inactive | – | – | – | inactive |
| Nc1cc(Cl)cc(Cl)c1 | inactive | inactive | inactive | inactive | inactive | inactive | inactive | inactive | inactive | inactive | inactive | inactive | inactive | inactive | – | inactive | inactive | inactive |
| COP(=S)(OC)SCN1C(=O)c2ccccc2C1=O | inactive | inactive | inactive | inactive | inactive | inactive | inactive | inactive | inactive | inactive | inactive | inactive | inactive | inactive | – | – | – | inactive |
